Bioassay records from PubChem BioAssay.
Only some compounds are listed: those with a hit (about 4.3% of all), similar ones and a draw of the others.
PfHsp40 yeast – rescue of yeast from PfHsp40 toxicity, primary screen, S. cerevisiae, ATP luminescence; AID 504582, 2011; S. cerevisiae expressing PfHsp40, growth rescue; 0.68% of 340,000 active; growth rescue, % at 12.5 µM; in the data active = growth rescue above about 28%, passing the limit was not always enough; inconclusive = no clear call, values can overlap the other calls;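 also: yeast W303a lacking pdr1 and pdr3 grown in galactose medium; growth measured after three days at 30 °C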
Bead autofluor – flagged as autofluorescent in microsphere protease counterscreen. compound autofluorescence counterscreen, microsphere flow cytometry; stronger effect = higher value. fluorescence intensity (no concentration beside the values). 3.1% of 360,000 active. AID 624483; in the data active = fluorescence intensity above about 16000; inconclusive = no clear call, values can overlap the other calls
BoNT F protease – BoNT/F light chain protease inhibitors, primary screen, biochemical, flow cytometry, MLPCN library. Multiplex microsphere protease cleavage assay. inhibition, % at 10 µM. AID 588497, 2011. 0.22% of 360,000 active. Botulinum neurotoxin type F light chain protease (Clostridium botulinum); in the data active = inhibition above about 35%, passing the limit was not always enough; inconclusive = no clear call, values can overlap the other calls; also: plate controls were buffer without enzyme for full effect and enzyme alone for no effect
BoNT-A LC inh2 – BoNT/A light chain protease inhibitors, primary screen, biochemical, flow cytometry, MLPCN library | multiplex microsphere protease substrate cleavage | 0.17% of 360,000 active | inhibition, % at 10 µM | Botulinum neurotoxin type A light chain protease (Clostridium botulinum A str. ATCC 3502); in the data active = inhibition above about 30%; inconclusive = no clear call, values can overlap the other calls; also: plate controls were buffer without enzyme for full effect and enzyme alone for no effect
Anthrax LF prot – Bacillus anthracis LF protease inhibitors, primary screen, biochemical, multiplex microsphere, MLPCN library. multiplex microsphere protease cleavage assay. inhibition, % at 10 µM. 0.12% of 360,000 active; in the data active = inhibition above about 30%; inconclusive = no clear call, values can overlap the other calls; also: plate controls were buffer without enzyme for full effect and enzyme alone for no effect
MazF activator – activators of E. coli MazEF toxin-antitoxin RNase, primary screen, biochemical, fluorescence, uHTS; AID 504720, 2011; 0.32% of 350,000 active; activation, % at 20 µM; FAM/BHQ RNA-DNA oligo cleavage fluorescence, 5 h; in the data active = activation above about 50%
BoNTA LC inh 1 – BoNT/A light chain protease inhibitors, confirmation, biochemical, flow cytometry, cherry pick 1. shares compounds with BoNT F protease. multiplex microsphere protease assay. inhibition, % at 10 µM. 3% of 720 active. AID 602139, 2011; in the data active = inhibition above about 32%
BoNT-F LC CP1 – BoNT/F light chain protease inhibitors, confirmation, biochemical, flow cytometry, cherry pick 1. shares compounds with BoNT F protease. multiplex microsphere protease cleavage assay. inhibition, % at 10 µM. 720 tested, under 10 active. AID 602140, 2011
Anthrax LF CP1 – Bacillus anthracis LF protease inhibitors, confirmation, biochemical, multiplex microsphere, cherry pick 1; 720 tested, under 10 active; inhibition, % at 10 µM; shares compounds with BoNT F protease; multiplex microsphere protease cleavage assay
Numbers without * were called inactive; ? = inconclusive; . = no result shown. Unless noted, no rule for the calls is given here.

SMILES	PfHsp40 yeast	Bead autofluor	BoNT F protease	BoNT-A LC inh2	Anthrax LF prot	MazF activator	BoNTA LC inh 1	BoNT-F LC CP1	Anthrax LF CP1
O=C(O)CSc1nnc(-c2ccc(Cl)cc2)n1-c1ccccc1	-2	4072	36*	0	-3	.	-1	3	-3
O=C(COC(=O)Cc1cccc(C(F)(F)F)c1)Nc1ccc2[nH]c(=O)[nH]c2c1	-1	4255	0	7	2	-1	.	.	.
CCCS(=O)(=O)NCc1ccc2c(c1)cc(C)n2C	0	?	-41	69*	3	-21	1	-14	-2
COC(CNC(=O)c1ccc2nc(-c3cccs3)c(-c3cccs3)nc2c1)OC	1	8849	26	44*	25	4	21	2	8
Cn1c(=O)c(/C=C/c2ccc(F)cc2)nc2ccccc21	-1	4159	2	33*	16	-12	24	2	9
COCCN1C(=O)N(c2cccc(C)c2)C(=O)C1CC(=O)Nc1ccc(OC)cc1 (stereo unspecified)	2	3457	37*	1	3	-2	0	1	-1
O=C(NCc1ccc2c(c1)OCO2)c1ccc2c(c1)C(=O)N(Cc1cccnc1)C2=O	-1	5797	5	0	-8	3	.	.	.
c1coc(CN(Cc2cccs2)Cc2nnnn2C2CCCCC2)c1	0	3021	-6	-1	-4	-3	.	.	.
Cc1ccc(Nc2nc(C)cc(C)n2)c(Br)c1	-1	9927	35*	32*	-23	-1	0	-4	-2
Cc1[nH]c(=O)[nH]c(=O)c1S(=O)(=O)Nc1ccc(F)c(Cl)c1	0	3421	-6	-2	33*	1	0	0	2
Cc1ccc(NC(=O)CN2C(=O)NC3(CCCCC3C)C2=O)cc1S(=O)(=O)N1CCCCC1 (stereo unspecified)	5	?	-8	-4	?	1	.	.	.
c1csc(-c2nc3nc4ccccc4nc3n2Cc2ccc3c(c2)OCO3)c1	0	2888	25	51*	34*	4	8	-8	4
Cn1cnnc1SCC(=O)Nc1ccc(S(N)(=O)=O)cc1	0	2989	37*	1	34*	10	-1	0	0
COc1cc(C(=O)NCC(=O)Nc2ccc(F)c(F)c2)ccc1OCC(=O)N1CCOCC1	1	6482	1	-2	4	1	.	.	.
COc1cc(-c2nc(-c3cccc(C)c3)no2)cc(OC)c1OC	10	5619	43*	?	3	-12	0	-5	-4
O=C(CCNS(=O)(=O)c1ccc(Br)cc1)NCc1ccc(Cl)cc1	-2	5545	-6	1	-1	7	.	.	.
COc1ccc(-c2ccnc(SCC(=O)c3ccc(Cl)cc3)n2)cc1	2	6905	70*	8	38*	-3	0	-4	-2
CCSc1ncc(Cl)c(C(=O)Nc2ccccc2C)n1	-3	4089	6	0	8	-6	.	.	.
CCCCn1c(O)c(C=NCc2ccc3c(c2)OCO3)c(=O)[nH]c1=O	-1	4510	-3	-1	-1	-4	.	.	.
CC(OC(=O)Cn1cnc2ccccc2c1=O)C(=O)NCc1ccccc1 (stereo unspecified)	0	6404	-5	-2	-3	-3	.	.	.
CCc1noc(C)c1C(=O)Nc1cc(S(=O)(=O)N(CC)CC)ccc1N1CCOCC1	-1	6998	-11	-4	-2	-3	.	.	.
COc1ccc(CCNC(=O)C2CCN(S(=O)(=O)N3CCOCC3)CC2)cc1OC	1	11415	36*	4	0	-1	-2	3	-1
CCn1c(=O)c(CCC(=O)NCC2CCCO2)c(C)c2c(C)nn(-c3ccc(C)cc3)c21 (stereo unspecified)	0	4176	0	0	0	2	.	.	.
O=C(NC1CCCc2ccccc21)C1CCCC1 (stereo unspecified)	-1	4522	?	-8	33*	8	0	-2	-4
COc1cccc(C(=O)NCc2ccc3c(c2)OCO3)c1	-2	3829	36*	-2	4	-5	0	-4	0
SMILES	PfHsp40 yeast	Bead autofluor	BoNT F protease	BoNT-A LC inh2	Anthrax LF prot	MazF activator	BoNTA LC inh 1	BoNT-F LC CP1	Anthrax LF CP1
COc1ccc(Cl)cc1NC(=O)C1CC(c2c(F)cccc2Cl)=NO1 (stereo unspecified)	5	3506	37*	1	-4	6	0	-5	-1
CCOc1c(Br)cc(C(N)=O)cc1OCc1ccccc1	-1	2607	36*	3	-1	-7	-2	0	0
O=C(NCc1ccco1)c1ccc(Cl)cc1[N+](=O)[O-]	-1	3804	0	0	4	7	.	.	.
COc1ccc(-c2nnc(OC)c3ccccc23)cc1	1	4236	37*	3	7	6	0	-2	-4
CCNC(=O)CC1C(=O)N(c2ccc(C)cc2)C(=O)N1CCOC (stereo unspecified)	1	3534	36*	4	8	-4	-1	-3	-2
COc1cccc(C(=O)NCc2ccc3c(c2)cc(C)n3C)c1	-1	1285	-83	75*	-50	6	3	-3	-1
CC(C)(C)N1[C@@H](CC(=O)O)c2cc(C(F)(F)F)ccc2S1(=O)=O	-1	3984	4	0	-2	5	.	.	.
O=c1c(/C=C(\O)c2ccc(F)cc2)nc2ccccc2n1-c1ccccc1	-1	14800	194*	46*	32*	-516	20	7	8
O=C(CS(=O)c1cccc(C(F)(F)F)c1)Nc1ccc(Cl)cc1Cl (stereo unspecified)	1	5567	3	0	-2	-9	.	.	.
CCOC(=O)c1ccc(S(=O)(=O)N2CCN(S(=O)(=O)CC)CC2)cc1	1	5312	-39	-1	0	-4	.	.	.
CC(=O)c1cnn(-c2c(Cl)cc(Cl)cc2Cl)c1C	-1	2937	38*	0	6	-1	-2	-2	-4
O=C(Nc1cccc(O)c1)c1c(O)c2ccccc2[nH]c1=O	-1	3666	36*	0	-5	1	1	-4	-6
CCN(CC)c1ccc(C(=O)NC(=S)N2CCN(Cc3ccc4c(c3)OCO4)CC2)cc1	-1	22907*	51*	-13	6	4	-12	-5	-3
